This is one part of a sample in which hits are shown more often than they occur.
RBX1-CUL1 inh – blocks human RBX1-Cullin-1 di-ubiquitin formation; P62877+Q13616; in vitro K48 di-Ub FRET, acceptor:donor ratio, 45 min; inhibition, % at 10 µM; 140,000 compounds, 0.6% hits; AID 1347404; in the data active = inhibition above about 25%
An asterisk follows results filed as active.

SMILES | RBX1-CUL1 inh
CCN=C1CC=C(Br)C=C(C(=O)/C=C/c2ccc(F)cc2)C1=O | 26.7*
COc1cc(C(=O)OCCCc2cc(C(C)=O)c(C)n2Cc2ccco2)cc(OC)c1OC | 0.1
COc1cc(/C=C2\C(=O)NN(c3ccccc3)C2=O)cc(Cl)c1OCc1ccc(Cl)c(Cl)c1 | 56.8*
CCN(CC)c1ccc(/C=C2\C(=O)NC(=S)N(c3ccc(Br)cc3)C2=O)cc1 | 28.1*
CC(NC(=O)c1cc([N+](=O)[O-])cc2c1-c1c(cc([N+](=O)[O-])cc1[N+](=O)[O-])C2=C(C#N)C#N)c1ccccc1 (centres undefined) | 39.2*
Cc1ccc(N2CCCn3c2nc2c3c(=O)n(CCCO)c(=O)n2C)cc1 | 7.2
Cc1c(C(=O)O)cccc1-c1ccc(/C=C2\SC(=O)N(CC(=O)Nc3ccc4c(c3)OCO4)C2=O)o1 | 25.8*
CCN1C(=O)C2(OCCO2)c2cc(Cl)ccc21 | 2.4
CC(C)(Oc1ccc(C2CCCCC2)cc1)C(=O)O | 66.4*
CCOC(=O)c1c(C)sc(-c2c(-c3ccc(OC)c(F)c3)[nH]c3[nH]c(=O)[nH]c(=O)c23)c1O | 4.3
COc1ccc(CCNC(=S)Nc2c(Cl)cncc2Cl)cc1OC | 6.0
O=C(N/N=C/c1cc(Cl)cc(Cl)c1O)c1ccc(-c2ccccc2)cc1 | -6.5
O=C1C(=Cc2ccc(O)c(Br)c2)C(=O)c2ccccc21 | -5.5
CCOc1ccc(/C=C2\SC(=Nc3ccc(F)cc3)NC2=O)cc1OC | 4.9
O=C1c2cccc3cccc(c23)C(=O)C1Sc1ccccc1 | 99.5*
COc1cccc(/C=C2\SC(=Nc3cccc(Cl)c3C)NC2=O)c1OCC(=O)O | 2.0
CCCCNC(=O)c1nnn(-c2ccc(C)cc2)c1C | -0.5
Cc1cccc(N2CCN(C(=O)Cn3nnnc3CN3CCC(C)CC3)CC2)c1C | -1.3
Nc1cccc2c1C(=O)N(c1cccc(F)c1)C2=O | -1.4
COc1ccc(C(F)(F)F)cc1N=CCc1nnnn1-c1ccc(Br)cc1 | -4.8
COc1ccc2nc(NC(=O)CCCOc3ccc(Cl)cc3Cl)sc2c1 | 9.9
Cc1cc(=O)[nH]c2ccc(S(=O)(=O)N3CCCCC3)cc12 | 12.9
CC(=O)Oc1cccc(/C=C2/C(=O)NN(c3ccc(C)c(C)c3)C2=O)c1 | 1.6
CCOc1cc(CNc2ccc(O)cc2)cc(Cl)c1OCc1ccccc1 | 10.2
Clc1ccc(CNc2ccc(N3CCN(Cc4ccccc4)CC3)cc2)cc1 | 2.2
SMILES | RBX1-CUL1 inh
CCSc1nc2sc(C)c(C)c2c(=O)[nH]1 | -6.7
COc1cc(/C=C2\SC(=O)N(Cc3ccc(F)cc3)C2=O)c(Br)cc1OCC(=O)O | 9.4
COc1cccc(-c2ccc3c(N)c(C(=O)Nc4nnc(SCc5ccccc5)s4)sc3n2)c1 | 3.0
O=C(COc1ccc(Br)cc1/C=C1/C(=O)ON=C1c1ccccc1)Nc1ccccc1 | 42.7*
CCOC(=O)C1C(CN2CCN(c3cccc(Cl)c3)CC2)=NC(=O)NC1c1ccc(Cl)cc1 (centres undefined) | 8.7
COc1ccccc1NC(=O)CSc1ncc2c(n1)-c1cc(Cl)ccc1N(C)S2(=O)=O | -8.1
CC(NC(=O)c1ccc(F)cc1)c1ccc(Br)cc1 (centres undefined) | 10.9
Cc1ccc(NC(=O)/C=C/c2ccco2)cc1F | -5.9
COc1ccc(OCc2cccc(C(=O)N3CCN(c4ccc(OC)cc4)CC3)c2)cc1 | 1.0
CCOC(=O)C1=C(C)N(c2ccc(C)c(C)c2)C(=O)/C1=C\c1ccc(OC)cc1 | 1.1
CCN=C1CC=C(Br)C=C(C(=O)/C=C/c2ccc(Cl)cc2)C1=O | 17.1
N#CC1=c2s/c(=C\c3ccc(-c4ccccc4)o3)c(=O)n2C(=N)C(C#N)C1c1ccc(-c2ccccc2)o1 (centres undefined) | 55.8*
CCc1ccc(-c2[nH]c3c(c2-c2sc(C)c(C(=O)OC)c2O)c(=O)[nH]c(=O)n3C)cc1 | 7.0
COc1ccc(N=Cc2cc3c(cc2O)OC(=N)C(C#N)C3c2cccc(F)c2)cc1 (centres undefined) | -2.7
Oc1cc(-n2cccn2)c(O)c2ccccc12 | 42.1*
COC(=O)/C(C#N)=C/c1c(OC)[nH]c2ccccc12 | -10.0
O=C1Nc2c(cc([N+](=O)[O-])cc2[N+](=O)[O-])C(=O)C1(Cl)Cl | 21.2
Cc1ccc(-c2nnc(SCC(=O)Nc3nc(-c4ccccc4)cs3)n2N)cc1 | -1.8
Cc1ccc(S(=O)(=O)NNC(=O)c2ccc(Br)o2)cc1 | 1.6
O=C1NC(=O)C(=Cc2cc(Br)c(I)o2)C(=O)N1 | 79.7*
COc1ccc(/C=C2\C(=O)NN(c3ccc(Cl)cc3)C2=O)cc1OC | 18.6
CSCC(=O)N1CCC(n2nccc2NC(=O)Nc2ccccc2Cl)CC1 | 8.8
CCCCc1nnc(NC(=O)COc2ccc(C(C)C)c(C)c2)s1 | -0.6
O=C(O)CSc1cc(NS(=O)(=O)c2ccc3ccccc3c2)c2ccccc2c1O | 89.4*
COc1ccc(C2CC(=O)C3C(=Nc4ccccc4N(C(=O)C(C)C)C3c3cccc(F)c3)C2)cc1 (centres undefined) | -5.5
SMILES | RBX1-CUL1 inh
N#Cc1cnn2c(C(F)(F)F)cc(-c3ccc4ccccc4c3)nc12 | -5.0
Cc1ccc(NC(=O)CN2C(=O)N=C(Cc3sccc3C)C2=O)cc1 | 1.2
CN(C)c1ccc(-c2nc3nc[nH]c(=O)c3[nH]2)cc1 | -1.8
Cc1ccc(C2C3=C(CC(C)CC3=O)Nc3ncnn32)cc1 (centres undefined) | 6.3
O=C(N/N=C/c1ccc(Cl)cc1Cl)c1ccc(O)c(O)c1 | 3.8
CC(C)N1CCN(C/C=C/c2ccccc2)CC1CCO (centres undefined) | -4.9
Cc1ccnc(NC(=O)Cc2ccccc2F)c1 | -2.1
O=C1NN(c2ccc(Cl)cc2)C(=O)/C1=C/c1cc(Br)cc([N+](=O)[O-])c1O | 85.1*
COC(=O)[C@H]1CC2C(=O)C=C(c3ccccc3)C1N2C (some centres undefined) | 39.5*
O=C1C(=O)N(CCN2CCOCC2)C(c2ccc(F)cc2)C1C(=O)c1ccc(S(=O)(=O)N2CCOCC2)cc1 (centres undefined) | 13.2
CCOC(=O)C1CCN(S(=O)(=O)c2ccc(OCC)cc2)CC1 | 5.7
COc1ccc(N2C(=O)/C(=C/c3cc(C)n(-c4ccc(NC(C)=O)cc4)c3C)C(=O)NC2=S)cc1 | 7.3
O=c1/c(=C\c2cccs2)sc2n1C(c1cccc(F)c1)C1=C(N=2)c2ccccc2CC1 (centres undefined) | 1.9
CC(/C=C1\SC(=S)N(CC(=O)O)C1=O)=C\c1ccccc1 | -2.5
Cc1ccc(NC(=O)c2ccc3c(c2)C(=O)N(CC(C)C)C3=O)c(C(=O)O)c1 | 12.5
O=C1NC(=S)N(c2ccc(Cl)cc2)C(=O)/C1=C\c1ccc(-c2cccc(C(=O)O)c2)o1 | 99.9*
Cc1ccc(-c2nnc(-c3ccccc3)nc2NCCCO)cc1 | 0.7
CCN1CCC(C(=O)N2CCCC(CCc3ccc(F)c(F)c3)C2)CC1 (centres undefined) | -3.4
COCc1nnc(NC(=O)COc2ccc(C)cc2Br)s1 | 8.8
O=C(Nc1ccc(Br)c2cccnc12)c1cc(F)c(F)cc1Cl | 4.1
O=C1NC(=S)N(c2cccc(F)c2)C(=O)/C1=C/c1ccc(N2CCCC2)o1 | 26.1*
